# High-throughput results deposited in PubChem BioAssay by National Center for Advancing Translational Sciences (NCATS).
# Only some compounds are listed: those with a hit (about 19% of all), similar ones and a draw of the others.
# DT40 TDP1 no CPT – qHTS for Inhibitors of human tyrosyl-DNA phosphodiesterase 1 (TDP1): qHTS in cells in absence of CPT | actives 15% (n = 420,000) | Potency, µM (top dose mostly 46.2 µM), for the others: top-dose activity change, negative = growth inhibition, most hits filed as inhibitors | DT40 Tdp1-/- hTDP1 cells, no CPT, ATP luminescence, 48 h; further: nearly all actives have a fitted effect of over 55% in size
#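 Seeded 400 DT40-hTDP1 cells/well (vehicle DMSO, no 20 nM CPT); pinned compounds; ≥48 hr at 37 °C; CellTiter-Glo luminescence as viability measure.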
# KB-V1 cytotox – KB-V1 MDR subline cytotoxicity. KB-V1 MDR cells viability, CellTiter-Glo, 72 h. AID 1347076. Potency, µM (top dose mostly 46.1 µM), most hits filed as cytotoxic. actives 3.4% (n = 400,000); further: nearly all actives have a fitted effect of over 60% in size
#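 qHTS viability screen in drug-selected KB-V1 MDR cells: 72 h compound treatment at 37 degrees C, ATP luminescence end point.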
# TDP1 cell CPT – growth inhibition of DT40 Tdp1-/-;hTDP1 cells with camptothecin (screen for TDP1 inhibitors) | chicken DT40 Tdp1-/-;hTDP1 cells + 20 nM CPT, ATP luminescence, 48 h | Potency, µM (doses to about 46.2 µM), for inactives: at the top dose activity change, negative = growth inhibition, most hits filed as inhibitors | actives 12% (n = 420,000) | AID 686979; further: nearly all actives have a fitted effect of over 55% in size
#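 Cell growth measured by CellTiter-Glo luminescence after a minimum 48 h, 37 C compound exposure with 20 nM CPT in Tdp1-knockout DT40 cells stably expressing hTDP1, seeded 400/well; qHTS titration format.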
# HT1080 IDH1KD tx – HT-1080 IDH1 knockdown cell toxicity (counter line) | HT-1080 IDH1 knockdown viability, ATP luminescence, 48 h | Potency, µM (highest dose often 46.1 µM), without a hit: at the top dose activity, negative = toxicity, most hits filed as cytotoxic | actives 2% (n = 360,000);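 further: 0% = DMSO wells and -100% = cell-free medium wells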
#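 IDH1KD HT-1080 cells, 750/well, RPMI + 5% FBS; compound pinned after 2 h settling; 48 h, 37 °C; CellTiter-Glo luminescence; % activity normalised to DMSO and no-cell wells; curves fitted, classed by r2 and efficacy.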
# HT1080-NT tox – kills 2HG-producing HT-1080-NT fibrosarcoma cells; HT-1080-NT fibrosarcoma viability, CellTiter-Glo ATP luminescence, 48 h; Potency, µM (titrated, usually from 46.1 µM), without a hit: at the highest dose activity, negative = less viability, most hits filed as cytotoxic; actives 1.6% (n = 360,000); AID 686970;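 further: NT is the 2HG producing partner of a matched IDH1 knockdown line; 0% = DMSO-treated cells and -100% = media-only wells without cells; nearly all actives have a fitted effect of over 55% in size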
#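 Luminescent CellTiter-Glo readout after 48 hours of compound exposure at 37 degrees C defined viability of HT-1080-NT cells. Activity was normalized to DMSO wells and cell-free media wells; concentration-response curves were fitted and assigned curve classes.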
# KB-3-1 cytotox – kills parental KB-3-1 adenocarcinoma cells | KB-3-1 viability, CellTiter-Glo ATP luminescence, 72 h | Potency, µM (highest dose often 46.1 µM), hits mostly cytotoxic | actives 1.4% (n = 400,000) | AID 1347075; further: nearly all actives have a fitted effect of over 60% in size
#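 Parental KB-3-1 viability, qHTS format: 72 h compound exposure, 37 °C; CellTiter-Glo; media-only wells and DMSO plates as controls; concentration-effect fits on corrected data.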
# * marks the source's active call; other numbers are inactive results; i = inactive; u = inconclusive; x = not tested or not shown; [ ] = remark or other dose. The call rests on the fitted dose curve; in most records, active means well fitted curve in the direction sought with a large enough effect; inconclusive means small, poorly fitted or top-dose-only effect, or another doubt; inactive means no such curve, though single readings can be large; an effect the other way counts as inactive or inconclusive. Unless noted, on the % scale 0 is the no-effect control and ±100 the full control effect; potency means the concentration at half of the fitted maximal effect.
SMILES,DT40 TDP1 no CPT,KB-V1 cytotox,TDP1 cell CPT,HT1080 IDH1KD tx,HT1080-NT tox,KB-3-1 cytotox
CC(=O)c1ccccc1OCCCOc1cccc2cccnc12,23.1µM*,i,23.1µM*,-9.3%,-10.5%,i
CC(C)(C)c1nn(-c2ccccc2)c2[nH]c(=O)c(CNCc3ccc4c(c3)OCO4)cc12,u,i,18.4µM*,-29.8%,u,u
CN(C)c1ccc(-c2cncnc2NCCc2cnc[nH]2)cc1,-22.5%,x,u,x,x,x
Cc1ncc(CN2CCCC(C(=O)Nc3ccc(-c4cccc(F)c4)cc3)C2)s1 (configuration not stated),u,i,u,0.7%,-14.4%,i
O=C(/C=C/c1ccccc1)NC(NC(=S)Nc1ccc(C(=O)O)cc1)C(Cl)(Cl)Cl (configuration not stated),-7.3%,i,-5.5%,5.0%,10.8%,i
C[C@H](NC(=O)c1cc2c(cn1)[nH]c1ccccc12)C(=O)O,u,i,u,3.1%,7.8%,i
O=C(NCCc1csc(-c2ccc(C(F)(F)F)cc2)n1)c1cccs1,18.4µM*,i,u,-6.9%,0.0%,i
COc1ccc(C(=O)N/N=C(\C)c2ccc3c(c2)C2C=CCC2C(c2ccccc2)N3)cc1 (configuration not stated),14.6µM*,i,u,-1.4%,-5.3%,i
O=[N+]([O-])c1nn(-c2ccc3c(c2)OCCO3)n(O)c1=NCCC1=CCCCC1,-26.7%,u,-25.9%,-12.8%,1.4%,i
COCCNC(=O)C1(C)CCN(C(=O)c2sccc2C)C1 (configuration not stated),-11.7%,i,-8.3%,15.1%,22.0%,i
c1ccc(OCc2nn3c(Cn4cnc5ccccc54)nnc3s2)cc1,u,u,16.4µM*,-4.6%,-6.5%,i
Cc1ccc(-c2nc3ccccn3c2Nc2ccc3c(c2)OCO3)o1,u,i,u,x,x,i
CCN(CC)C(=O)Cn1c(=O)n(CCc2ccccc2)c(=O)c2ccccc21,u,i,u,x,x,i
O=[N+]([O-])c1ccc(N2CCN(Cc3ccccc3)CC2)nc1,u,i,u,-17.9%,-0.7%,i
COc1ccc(OC)c(NC(=O)CSc2nnc(-c3ccco3)n2-c2ccccc2)c1,u,u,20.6µM*,-4.7%,-2.0%,i
CCN1CCC(N(Cc2ccc(F)cc2)C(=O)Nc2cccc(C(F)(F)F)c2)CC1,16.4µM*,i,16.4µM*,x,x,i
COc1ccccc1CNC(=O)CCC1N=C2c3ccccc3N=C(SCC(=O)NCCc3ccccc3)N2C1=O (configuration not stated),-28.0%,i,-24.7%,x,x,i
Cn1c(-c2ccc3nc(N)sc3c2)nc2cc(N)ccc21,23.1µM*,i,u,0.4%,0.0%,i
Nc1n[nH]c(CO)n1,9.1%,i,1.4%,5.8%,0.0%,i
Nn1c(Nc2ccccc2)nc2sc3c(c2c1=O)CCCC3,u,i,u,-10.2%,-4.6%,i
CCN(CC)CCNC(=O)c1ccc(N2CCCCC2)c(NS(=O)(=O)c2ccc(C)cc2)c1,20.6µM*,u,25.9µM*,u,u,u
CCOC(=O)C1CCN(Cc2cnc(NC(=O)OC)s2)CC1,7.7%,i,-8.0%,3.1%,-2.6%,i
O=[N+]([O-])c1c(Nc2ccccc2O)cc(Cl)c2nonc12,3.66µM*,u,4.61µM*,5.8µM*,10.3µM*,u
COc1ccc(CNC(=O)CN(Cc2ccc(Cl)cc2)S(=O)(=O)c2ccccc2)cc1,u,u,u,u,0.0%[9.24 µM],u
COc1ccc(OC)c(S(=O)(=O)CC(=O)c2cc3ccc(OC)cc3oc2=O)c1,-8.8%,i,-4.4%,0.0%,-0.4%,i
SMILES,DT40 TDP1 no CPT,KB-V1 cytotox,TDP1 cell CPT,HT1080 IDH1KD tx,HT1080-NT tox,KB-3-1 cytotox
CCCOc1ccccc1NC(=O)/C=C/c1ccc(OC)c(S(=O)(=O)N2CCOCC2)c1,16.4µM*,i,u,-16.7%,-11.4%,i
CC[C@H](C)[C@H](NC(=O)c1ccccc1)C(=O)Nc1ccc(S(=O)(=O)Nc2cc(C)nc(C)n2)cc1,-23.6%,i,-4.8%,0.1%,4.2%,i
CC(C)C[C@@H]1COc2cccc(N3CCSCC3)c2S(=O)(=O)N1,-27.8%,i,-13.7%,0.6%,1.7%,i
O=[N+]([O-])c1cc(-c2nnc(Nc3ccc(O)cc3)c3ccccc23)ccc1N1CCOCC1,14.6µM*,i,16.4µM*,u,u,u
COc1cccc(-n2cnc3sc(C)c(C)c3c2=O)c1,-9.5%,20.6µM*,-5.8%,-0.7%,-0.6%,i
Cc1ccc(NC(=O)COC(=O)c2ccc3c(c2)C(=O)N(CCc2ccccc2)C3=O)c(C)c1,6.51µM*,i,u,0.2%,22.9%,i
Cc1cc(C)c2c(CN3CCN(C)CC3)cc(=O)oc2c1,-7.0%,u,-10.4%,0.7%,-2.1%,i
Nc1nc(N)c2ncc(C(=O)CCc3ccccc3)nc2n1,u,i,13µM*,-9.6%,-0.8%,i
CC1CCc2sc3ncnc(N4CCOCC4)c3c2C1 (configuration not stated),u,i,u,-20.4%,-23.2%,i
Cc1cc2cc(C)c3nnc(SCc4ccccn4)n3c2cc1C,u,i,23.1µM*,15.1%,9.0%,i
COc1ccc(-n2ncc(C(=O)NCc3ccc4c(c3)OCO4)c2C2CCN(C(=O)OC(C)(C)C)CC2)cc1,u,i,16.4µM*,x,x,i
OC(CN1CCN(c2ncc(C(F)(F)F)cc2Cl)CC1)c1ccccc1 (configuration not stated),u,i,u,8.7%,-21.9%,i
Cn1c(=O)n(C)c2cc(NS(=O)(=O)c3ccccc3)ccc21,-5.8%,i,u,-19.1%,-17.2%,i
Cc1ccc(N2CCN(C(=O)c3cc4cc5ccc(C)cc5nc4s3)CC2C)cc1 (configuration not stated),-1.8%,i,0.1%,x,x,i
CC(C)CC1C(=O)N(Cc2cn(Cc3ccco3)nn2)CCS(=O)(=O)N1Cc1ccc(-c2ccc(F)cc2)cc1 (configuration not stated),16.4µM*,u,u,u,u,u
